Experiment [1] in a line: small molecules captured by biotinylated probe aFSTL3 – biochemical, small-molecule microarray, fluorescence 635/667, stem cell growth factor project, primary screen (AID 1064).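 Note: measures binding of the biotinylated anti-FSTL3 antibody to printed compounds.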 Conditions: higher = more signal.
Experiment [2] in a line: binders from COS7 lysate, DM2A8 probe, primary screen, torsin A project, cell lysate, small-molecule microarray, fluorescence 635/667 (AID 1065). The following applies: higher = more signal, COS7 lysate expressing mutant human TOR1A.
A short description of experiment [3]: small molecules captured by biotinylated probe aFGF2 – biochemical, small-molecule microarray, fluorescence 635/667, stem cell growth factor project, primary screen (AID 1067).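 Note: measures binding of biotinylated aFGF2 protein to printed compounds on slides; z-score merges feature fluorescence and signal-to-noise across triplicate slides.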 Conditions: higher = more signal.
Experiment [4] can be described thus: small molecules captured by biotinylated probe aFGF10 – biochemical, small-molecule microarray, fluorescence 635/667, stem cell growth factor project, primary screen (AID 1071).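 Note: score merges 667 nm spot intensity and signal to noise from triplicate slides.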 Conditions: higher = more signal.
Experiment [5] deals with Neurogenic locus notch homolog protein 2 (Homo sapiens) (UniProt Q04721). Briefly: small molecules binding Notch2 protein – biochemical, small-molecule microarray, 635 nm fluorescence, stem cell growth factors, primary screen (AID 1073). The following applies: higher = more signal.
For experiment [6], the target named is Pro-neuregulin-1, membrane-bound isoform (Homo sapiens) (UniProt Q02297). The experiment is described as follows: small molecules binding neuregulin-1 protein – biochemical, small-molecule microarray, fluorescence 635/667, psychiatric disease protein project, primary screen (AID 1075).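 Note: score combines 667 nm spot fluorescence with signal to noise.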 Conditions: NRG1 binding, 635 nm fluorescence, higher = more signal.
Experiment [7] concerns Neuregulin-1 EGF-like domain. The experiment is described as follows: small molecules binding NRG1 EGF domain – biochemical, small-molecule microarray, 635 nm fluorescence, primary screen (AID 1081).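 Note: binding of the protein to compounds printed on small-molecule microarray slides.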 Conditions: higher = more signal.
A short description of experiment [8]: FRG1 expression reporter modulators in myotubes – cell-based, C2C12 myotubes, firefly/Renilla luciferase, luminescence, FRG1 inhibition for FSHD, primary screen (AID 1084). The following applies: FRG1 promoter luciferase, higher = more signal, called active from +8 up or from −8 down.
Experiment [9] is described as follows: small molecules captured by biotinylated probe aFST – biochemical, small-molecule microarray, fluorescence 635/667, stem cell growth factor project, primary screen (AID 1086).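 Note: score merges 667 nm fluorescence with signal-to-noise of each printed compound spot.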 The following applies: higher = more signal.
The nature of experiment [10]: binders of probe aHhip on microarray, primary screen, stem cell growth factor project, biochemical, small-molecule microarray, fluorescence 635/667 (AID 1087).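 Note: score merges spot fluorescence at 667nm with spot signal to noise ratio.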 The following applies: higher = more signal.
Experiment [11] has as its system PRMT1 (protein arginine N-methyltransferase 1). Briefly: small molecules binding arginine methyltransferase PRMT1 – biochemical, small-molecule microarray, 635 nm fluorescence, primary screen (AID 1088).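 Note: binding of Prmt1 protein to compounds spotted on small-molecule microarray slides.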 The following applies: higher = more signal.
Experiment [12] is described as follows: growth effects on S. cerevisiae YJM789 – YJM789 clinical isolate, OD600, 24 h, basal, primary screen (AID 1089).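 Note: growth of clinical yeast isolate S. cerevisiae YJM 789 seeded 1000 cells per well; test concentration not given here.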 Conditions: higher = more signal, called active from +8 up or from −8 down.
A short description of experiment [13]: S. pombe growth modifiers, basal conditions – strain 972, OD600, 24 h, no modulator, primary screen (AID 1090).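 Note: basal condition with compound alone and no growth modifier present; test concentration not given here.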 The following applies: S. pombe 972 growth, higher = more signal, called active from +8 up or from −8 down.
Experiment [14] can be described thus: budding yeast growth modifiers under rapamycin – strain BY4716, OD600, 96 h, primary screen (AID 1091). Note: test concentration not given here. The following applies: S. cerevisiae BY4716 + rapamycin, higher = more signal, called active from +8 up or from −8 down.
Experiment [15] has as its target Torsin-1A-interacting protein 2 (Homo sapiens) (UniProt Q8NFQ8). The experiment is described as follows: small molecules binding lysate-expressed LULL1 – cell lysate, human LULL1 lysate, 635/667 nm fluorescence, primary screen (AID 1092).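 Note: probe is lysate of COS7 cells overexpressing human LULL1; score merges per-feature 667 nm fluorescence with signal-to-noise.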 Conditions: small-molecule microarray, hLULL1 lysate binding, 635 nm fluorescence; higher = more signal.
A short description of experiment [16]: optical density change of DRC41 E. coli – strain DRC41, OD650, 24 h, E. coli filamentation project, primary screen (AID 1093).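 Note: MC1000 strain lacking acrAB efflux and sulA so SOS filamentation is blocked; test concentration not given here.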 Conditions: E. coli DRC41 growth, higher = more signal, called active from +8 up or from −8 down.
A short description of experiment [17]: probe aLefty2 binding to arrayed compounds – biochemical, biotinylated probe, 635/667 nm fluorescence, primary screen (AID 1094).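 Note: score merges spot fluorescence near 667 nm with spot signal-to-noise ratio.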 Conditions: small-molecule microarray, higher = more signal.
Experiment [18] deals with Noggin (protein binding on small-molecule microarray). Briefly: small molecules binding Noggin protein – biochemical, 635/667 nm fluorescence, primary screen (AID 1095).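 Note: score merges 667 nm feature fluorescence with signal to noise over triplicate slides.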 Conditions: 635 nm fluorescence, higher = more signal.
For experiment [19], the target named is Neurogenic locus notch homolog protein 3 (Homo sapiens) (UniProt Q9UM47). Briefly: small molecules binding NOTCH3 protein – biochemical, 635/667 nm fluorescence, primary screen (AID 1096). Conditions: small-molecule microarray, 635 nm fluorescence, higher = more signal.
Experiment [20] is described as follows: probe aEGFR binding to arrayed compounds – biochemical, biotinylated probe, 635/667 nm fluorescence, primary screen (AID 1097).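 Note: probe is a biotinylated anti-EGFR antibody binding compounds printed on slides; score combines fluorescence near 667 nm and signal to noise of each spot.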 The following applies: small-molecule microarray, higher = more signal.

Activity calls are given as the source filed them.

Neurogenic locus notch homolog protein 3 (Homo sapiens), sequence (Q9UM47 whole entry, looked up): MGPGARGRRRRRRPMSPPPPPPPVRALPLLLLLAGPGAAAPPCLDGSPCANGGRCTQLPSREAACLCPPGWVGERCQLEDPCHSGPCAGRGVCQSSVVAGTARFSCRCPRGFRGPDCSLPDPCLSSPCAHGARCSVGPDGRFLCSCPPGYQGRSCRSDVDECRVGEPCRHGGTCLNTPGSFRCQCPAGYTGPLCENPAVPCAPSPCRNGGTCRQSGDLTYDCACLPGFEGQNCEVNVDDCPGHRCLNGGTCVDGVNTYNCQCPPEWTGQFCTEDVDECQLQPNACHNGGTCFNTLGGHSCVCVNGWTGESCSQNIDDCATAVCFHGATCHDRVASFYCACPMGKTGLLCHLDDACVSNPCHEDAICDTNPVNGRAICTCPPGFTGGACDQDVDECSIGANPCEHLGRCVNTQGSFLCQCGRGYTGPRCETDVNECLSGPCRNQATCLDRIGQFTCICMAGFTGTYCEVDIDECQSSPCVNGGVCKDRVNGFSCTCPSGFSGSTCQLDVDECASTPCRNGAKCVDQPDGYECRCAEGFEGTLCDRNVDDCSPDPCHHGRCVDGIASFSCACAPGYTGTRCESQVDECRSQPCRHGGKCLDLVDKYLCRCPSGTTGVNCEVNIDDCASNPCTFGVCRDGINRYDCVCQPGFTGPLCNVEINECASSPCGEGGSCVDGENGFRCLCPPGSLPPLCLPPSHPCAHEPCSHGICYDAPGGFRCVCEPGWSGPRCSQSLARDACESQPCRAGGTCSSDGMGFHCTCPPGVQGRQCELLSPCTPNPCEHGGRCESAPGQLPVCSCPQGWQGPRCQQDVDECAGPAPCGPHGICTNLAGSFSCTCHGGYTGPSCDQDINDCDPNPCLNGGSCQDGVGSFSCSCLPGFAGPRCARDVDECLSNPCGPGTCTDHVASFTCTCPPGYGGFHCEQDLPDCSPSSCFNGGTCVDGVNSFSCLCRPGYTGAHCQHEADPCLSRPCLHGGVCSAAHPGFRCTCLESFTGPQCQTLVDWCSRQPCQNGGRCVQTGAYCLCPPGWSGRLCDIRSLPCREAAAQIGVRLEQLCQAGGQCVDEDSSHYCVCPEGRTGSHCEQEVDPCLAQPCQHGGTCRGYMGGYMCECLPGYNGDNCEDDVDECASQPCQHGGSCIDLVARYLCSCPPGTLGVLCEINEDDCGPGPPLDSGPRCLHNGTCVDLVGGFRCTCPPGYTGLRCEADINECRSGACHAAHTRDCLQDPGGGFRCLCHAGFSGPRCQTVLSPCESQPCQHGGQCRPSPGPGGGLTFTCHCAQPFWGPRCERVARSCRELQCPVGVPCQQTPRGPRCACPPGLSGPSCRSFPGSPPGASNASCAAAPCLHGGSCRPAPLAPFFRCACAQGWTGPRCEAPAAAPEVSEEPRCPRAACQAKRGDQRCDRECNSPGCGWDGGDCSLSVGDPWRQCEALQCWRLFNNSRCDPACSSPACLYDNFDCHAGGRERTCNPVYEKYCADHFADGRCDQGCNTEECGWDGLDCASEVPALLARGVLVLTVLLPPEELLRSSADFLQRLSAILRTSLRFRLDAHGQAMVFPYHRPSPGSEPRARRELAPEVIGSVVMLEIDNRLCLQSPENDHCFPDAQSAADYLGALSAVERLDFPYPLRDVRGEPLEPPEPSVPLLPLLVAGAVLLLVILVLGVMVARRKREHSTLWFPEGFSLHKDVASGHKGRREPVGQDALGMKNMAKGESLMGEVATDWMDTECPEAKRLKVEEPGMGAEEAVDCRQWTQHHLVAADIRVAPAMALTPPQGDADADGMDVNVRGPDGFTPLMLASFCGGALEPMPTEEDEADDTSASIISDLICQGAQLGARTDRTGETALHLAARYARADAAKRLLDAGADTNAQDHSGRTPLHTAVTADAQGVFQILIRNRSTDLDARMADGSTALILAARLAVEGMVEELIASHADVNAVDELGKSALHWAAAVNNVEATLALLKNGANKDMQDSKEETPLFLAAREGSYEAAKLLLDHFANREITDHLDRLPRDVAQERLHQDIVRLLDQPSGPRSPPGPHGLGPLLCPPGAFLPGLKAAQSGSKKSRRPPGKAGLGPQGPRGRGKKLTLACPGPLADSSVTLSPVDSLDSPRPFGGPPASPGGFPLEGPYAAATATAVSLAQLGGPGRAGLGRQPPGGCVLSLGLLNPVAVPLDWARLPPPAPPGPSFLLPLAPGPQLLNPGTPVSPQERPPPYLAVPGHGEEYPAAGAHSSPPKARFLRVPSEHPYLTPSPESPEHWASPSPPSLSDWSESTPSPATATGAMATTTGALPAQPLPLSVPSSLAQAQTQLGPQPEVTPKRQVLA
Pro-neuregulin-1, membrane-bound isoform (Homo sapiens), sequence (Q02297 whole entry, looked up, the tested form may be a part, canonical isoform): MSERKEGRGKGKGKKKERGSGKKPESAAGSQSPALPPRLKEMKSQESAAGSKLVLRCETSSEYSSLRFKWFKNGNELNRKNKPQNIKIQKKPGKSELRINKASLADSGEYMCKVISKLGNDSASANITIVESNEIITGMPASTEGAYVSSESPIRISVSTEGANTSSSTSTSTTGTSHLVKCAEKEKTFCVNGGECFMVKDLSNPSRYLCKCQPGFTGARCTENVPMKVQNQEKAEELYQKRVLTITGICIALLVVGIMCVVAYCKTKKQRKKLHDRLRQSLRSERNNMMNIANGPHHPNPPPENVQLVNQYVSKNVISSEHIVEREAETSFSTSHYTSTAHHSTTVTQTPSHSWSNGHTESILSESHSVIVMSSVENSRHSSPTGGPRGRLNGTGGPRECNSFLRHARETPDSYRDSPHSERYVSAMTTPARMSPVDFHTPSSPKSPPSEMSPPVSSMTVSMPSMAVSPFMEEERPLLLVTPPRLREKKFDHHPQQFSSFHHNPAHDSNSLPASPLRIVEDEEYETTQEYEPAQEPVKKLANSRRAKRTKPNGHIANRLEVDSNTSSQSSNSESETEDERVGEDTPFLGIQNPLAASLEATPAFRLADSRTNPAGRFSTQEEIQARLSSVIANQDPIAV
Torsin-1A-interacting protein 2 (Homo sapiens), sequence (Q8NFQ8 whole entry, looked up): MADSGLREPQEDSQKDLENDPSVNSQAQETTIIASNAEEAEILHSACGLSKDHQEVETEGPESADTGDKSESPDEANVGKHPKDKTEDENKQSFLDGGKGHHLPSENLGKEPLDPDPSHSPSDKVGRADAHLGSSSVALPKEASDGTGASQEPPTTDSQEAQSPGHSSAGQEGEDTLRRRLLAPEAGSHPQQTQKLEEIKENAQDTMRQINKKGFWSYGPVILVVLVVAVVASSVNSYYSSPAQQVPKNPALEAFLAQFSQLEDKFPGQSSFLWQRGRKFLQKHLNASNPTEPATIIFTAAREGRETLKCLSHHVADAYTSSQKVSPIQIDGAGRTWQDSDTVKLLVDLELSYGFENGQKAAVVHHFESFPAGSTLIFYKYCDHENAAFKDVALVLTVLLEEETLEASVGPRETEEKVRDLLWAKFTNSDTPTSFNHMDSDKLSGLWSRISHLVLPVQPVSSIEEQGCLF

As to `CCOC(=O)CCN1C(=O)[C@H]2[C@H]3[C@H](O)[C@H](O)CC(=NOCC(C)C)[C@H]3CC[C@H]2C1=O`, the composite z-score was 0.185 in [1]; 0.0849 in [2]; -0.0232 in experiment [3]; 0.125 in [4]; -0.131 in [5]; -0.312 in [6]. Besides, the composite z-score in [7] was 0.176; in [9] it was 0.349; in experiment [10], -0.264; in experiment [11], -0.309; in [15], 0.22; in experiment [17] it was 0.096. Moreover, the values for the composite z-score in experiment [18], in [19] and in [20] were 0.109, -0.0186 and -0.15, respectively. Moreover, the z-score in experiment [8] is 0.813 (inactive); in experiment [12], 0.199 (inactive); in experiment [13], 0.307 (inactive); in [14] it was 0.0797 (inactive); in experiment [16], 0.251 (inactive).
`COC(=O)[C@H]1[C@@H](O)[C@@]2(O)c3ccccc3O[C@@]2(c2ccccc2)[C@@H]1c1ccccc1`: the composite z-score is 1.08 in experiment [1]; 0.177 in experiment [2]; -0.114 in experiment [3]; 0.269 in [4]; 0.254 in [5]; -0.68 in [6]. For the same compound, the composite z-score in experiment [7] was 0.768; in experiment [9], 0.0643; in [10] it was -0.301; in experiment [11] it was -0.701; in experiment [15], 0.124; in experiment [17], -0.0324. Moreover, the composite z-score in [18] is -0.169; in experiment [19] it was -0.104; in experiment [20] it was -0.123. In addition, the z-score in [8] was -0.886 (inactive); in experiment [12], 0.0966 (inactive); in experiment [13], 0.226 (inactive); in experiment [14], 0.705 (inactive); in experiment [16] it was 0.685 (inactive).
For `O=C1C[C@@H](O)[C@@H](O)[C@@H]2[C@@H]3C(=O)N(Cc4ccccc4)C(=O)[C@@H]3CC[C@@H]12`, the composite z-score in [1] was -0.281; in experiment [2], 0.311; in experiment [3], -0.0573; in experiment [4], 0.286; in experiment [5], 0.474; in experiment [6] it was 0.205. The composite z-score in experiment [7] was 0.771; in experiment [9] it was -0.0427; in experiment [10] it was -0.204; in experiment [11] it was 0.187; in experiment [15], 0.824; in experiment [17], -0.14. For the same compound, the composite z-score in experiment [18] was 0.45; in [19], 0.618; in experiment [20], -0.0432. Also, the z-score in experiment [8] was 0.554 (inactive); in [12], -0.365 (inactive); in experiment [13] it was -0.136 (inactive); in [14] it was -0.115 (inactive); in experiment [16], -0.174 (inactive).
Consider `CCOC(=O)NN=C1C[C@@H](O)[C@@H](O)[C@@H]2[C@@H]3C(=O)N([C@@H](C)c4ccccc4)C(=O)[C@@H]3CC[C@H]12`, for which the composite z-score in [1] was -0.322; in [2] it was -0.0183; in [3] it was -0.085; in [4], 0.321; in experiment [5] it was 0.453; in experiment [6], -0.0718. The composite z-score in [7] is 0.0602; in experiment [9], 0.252; in experiment [10], 0.138; in experiment [11], 0.215; in experiment [15], 0.261; in experiment [17] it was -0.0458. The composite z-score in experiment [18] was found to be 0.264; in [19] it was 0.507; in experiment [20], 0.0122. Further, the z-score in [8] was -0.223 (inactive); in experiment [12], -0.612 (inactive); in experiment [13], 0.366 (inactive); in experiment [14], -0.222 (inactive); in [16] it was 0.352 (inactive).
In the case of `O=C1[C@H]2[C@H]3[C@H](O)[C@H](O)CC(=NOCc4ccccc4)[C@H]3CC[C@H]2C(=O)N1Cc1ccc2c(c1)OCO2`, the composite z-score was -0.537 in experiment [1]; 0.239 in [2]; -0.172 in experiment [3]; 0.315 in [4]; 0.306 in [5]; 0.273 in experiment [6]. The composite z-score in experiment [7] is 0.278; in experiment [9], 0.0418; in experiment [10], -0.0003; in [11], 0.437; in [15] it was 1.1; in experiment [17], -0.0766. The composite z-score in experiment [18] is 0.273; in [19] it was 0.546; in experiment [20], 0.0102. Also, the z-score is 0.0017 (inactive) in [8]; -0.627 (inactive) in experiment [12]; -0.674 (inactive) in experiment [13]; -1.53 (inactive) in [14]; 1.26 (inactive) in experiment [16].

The record behind these values is PubChem BioAssay.
